Assay [1] in a line: qHTS Assay for Identification of Small Molecule Antagonists for NFkB Signaling Pathway (AID 895; active means well fitted inhibition curve with a large enough effect in the signal ratio, with a control signal flat, not every such curve was filed as active; the % refers to the signal ratio; further: potency means the concentration at half of the fitted maximal effect). Summed up: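 ME-180 NFkB-bla cells (beta-lactamase under NFkB response element), plated overnight, treated with compound then 10 pM TNF alpha (about EC50) for 5 hrs at 37 C. LiveBLAzer FRET read at 460/530 nm emission, 405 nm excitation.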
(In general: In qHTS, concentration-response curves come from the screen itself.)

Assay [2] has as its target Cytochrome P450 2C19 (Homo sapiens) (UniProt P33261). As to the kind of experiment: qHTS Assay for Inhibitors and Substrates of Cytochrome P450 2C19 (AID 899). Further: nearly all actives have a fitted effect of over 60% in size. Further: potency means the concentration at half of the fitted maximal effect. Summed up:
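Signal comes from luciferase acting on luciferin released by CYP2C19-mediated hydroxylation of Luciferin-H EGE, 10uM (KM). Assay mix: 5nM enzyme, 50mM KPO4; 60 min at 37C with NADPH regeneration. Data normalized against 57uM ketoconazole.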

Assay [3] in a line: Cell Viability - LYMP2-001 (AID 921).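 Further: series mostly up to about 92 µM; 0% = DMSO only and full inhibition = tetraoctylammonium bromide control wells; nearly all actives have a fitted effect of over 70% in size.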 Summed up:
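Cellular ATP loss read by luciferase luminescence after 24 h compound exposure at 37 C in complete medium. LYMP2-001 lymphoblastoid cells, 2500/well; qHTS concentration-response data fitted with Hill equation for AC50.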

Assay [4] addresses Muscarinic acetylcholine receptor M1 (Rattus norvegicus) (UniProt P08482). As to the kind of experiment: qHTS Assay for Antagonists of Acetylcholine Muscarinic M1 Receptor: Measurement of IP-One Response (AID 944). Further: nearly all actives have a fitted effect of over 75% in size. In short, it runs like this:
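Read-out: HTRF competition between d2-IP1 and Eu-cryptate anti-IP1 antibody, emission 620 and 665 nm. Stimulus was carbachol, EC80 (200 nM), for 30 min in M1-CHO cells (rat receptor), after 10 min compound pre-treatment.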

Assay [5] has as its target Pyruvate kinase (Leishmania mexicana) (UniProt Q27686). As to the kind of experiment: qHTS Validation Assay for Inhibitors of Leishmania Mexicana Pyruvate Kinase (AID 945).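 Further: 0% = DMSO only neutral control wells.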 Summed up:
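LmPYK E451W 0.2 nM; 0.5 mM PEP, 0.1 mM ADP, 7 mM MgCl2, 50 mM KCl, imidazole pH 7.2, 0.01% Tween 20, 0.05% BSA; 1 h RT; PKLight luminescence; DMSO-normalized.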

The nature of assay [6]: MultiTox-Fluor Cytotoxicity Assay - LYMP1-001 - Dead Cells (AID 946).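 Further: cells exposed to compound for 16 h.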 Summed up: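 Seed 2500 LYMP1-001 cells/well, incubate 5 hr at 37 C; add compound, 16 hr at 37 C; add MultiTox-Fluor reagent, 60 min RT; read dead-cell fluorescence Ex/Em=485/520. Normalize to DMSO and 15 uM tetraoctylammonium bromide.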
Assay [7] in a line: MultiTox-Fluor Cytotoxicity Assay - LYMP1-001 - Live Cells (AID 947).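 Further: 0% = DMSO only and full inhibition = tetraoctylammonium bromide control.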
Assay [8] can be described thus: Cell Viability - LYMP1-002 - Assay at 16 hr (AID 948).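 Further: 0% = DMSO alone and full effect = 92 µM tetraoctylammonium bromide.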 In short, it runs like this: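 ATP luminescence (CellTiter-Glo) was measured after 16 hr compound exposure at 37 C of 2500 lymphoblastoid LYMP1-002 cells per well. Concentration-response curves were fitted with the Hill equation to give AC50.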
In assay [9] the target is Pyruvate kinase PKM (Homo sapiens) (UniProt P14618). The assay is described as follows: qHTS Assay for Activators of Human Muscle Pyruvate Kinase (AID 954; active means well fitted curve in the direction sought with a large enough effect, not every such curve was filed as active;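 further: 0% = uninhibited enzyme and -100% = no enzyme or full thiadiazolimine inhibition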). In short, it runs like this:
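PKM2, human, >95% pure, 0.1 nM; PEP 0.5 mM (Km), ADP 0.1 mM; 50 mM imidazole pH 7.2, 50 mM KCl, 0.01% Tween 20, 0.05% BSA; 1 h RT; luciferase luminescence readout.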

Assay [10] is described as follows: MultiTox-Fluor Cytotoxicity Assay - LYMP1-002 - Live Cells (AID 955).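 Further: cells exposed to compound for 16 hours; on the % scale 0 is the no-effect control and ±100 the full control effect.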 In short, it runs like this: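 LYMP1-002 lymphoblastoid cells; 2500 cells/well; 16 hr compound exposure, 37 C; MultiTox-Fluor reagent 60 min RT; live-cell fluorescence Ex/Em=405/510; qHTS concentration-response, Hill-equation AC50; tetraoctylammonium bromide positive control.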
Assay [11] can be described thus: MultiTox-Fluor Cytotoxicity Assay - LYMP1-002 - Dead Cells (AID 960).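 Further: cells exposed to compound for 16 h at 37 °C; nearly all actives have a fitted effect of over 60% in size.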 In short, it runs like this:
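Readout: fluorescence at 485/520 from cell-impermeant bis-AAF-R110 cleaved by proteases leaking from damaged cells. LYMP1-002 lymphoblastoid line, 16 hr compound treatment at 37 C, concentration-response in qHTS format; Hill-equation AC50 values.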

A short description of assay [12]: MultiTox-Fluor Cytotoxicity Assay - LYMP1-003 - Dead Cells (AID 961).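 Further: cells exposed to compound for 16 h at 37 °C; nearly all actives have a fitted effect of over 70% in size.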 Summed up: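 LYMP1-003 lymphoblastoid, 2500 cells/well, 5 hr settle then 16 hr cpd at 37 C; MultiTox-Fluor reagent 60 min RT; Ex/Em 485/520 dead-cell signal; norm. DMSO = 0%, 15 uM tetraoctylammonium bromide = 100%; Hill AC50.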
The nature of assay [13]: MultiTox-Fluor Cytotoxicity Assay - LYMP1-003 - Live Cells (AID 962).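 Further: cells exposed to compound for 16 hours at 37 °C; 0% = DMSO only and full loss = 92 µM tetraoctylammonium bromide; cytotoxic hits lower the live-cell protease signal.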 In short, it runs like this: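 Readout: live-cell fluorescence (Ex/Em=405/510) from GF-AFC cleavage after 60 min MultiTox-Fluor reagent at room temperature. Lymphoblastoid LYMP1-003 cells, 16 hr compound treatment, 37 C. Concentration-response fitted to standard Hill equation for AC50.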
Assay [14] can be described thus: qHTS Assay for Identification of Small Molecule Agonists for Thrombopoietin (TPO) Signaling Pathway (AID 917). Further: on the % scale 0 is the no-effect control and ±100 the full control effect. Summed up:
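Luciferase reporter (Glycoprotein IIb promoter) in IL-3-deprived Ba/F3 cells carrying human TPO receptor; compounds co-added with 26 pM TPO, incubated 24 h, 37 C. Steadylite luminescence measured after 10 min.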

The target in assay [15] is Muscarinic acetylcholine receptor M1 (Rattus norvegicus) (UniProt P08482). As to the kind of experiment: qHTS Assay for Antagonists of Acetylcholine Muscarinic M1 Receptor: Kinetic Measurement of Intracellular Calcium Response (AID 943). Further: series mostly up to about 35 µM; nearly all actives have a fitted effect of over 75% in size. Summed up: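 Read-out: peak over basal Fluo-4 fluorescence, kinetic at 1 Hz for 4 min after EC80 carbachol (100 nM final). Rat M1-CHO cells, dye loaded 1 h at 37C, compound added 10 min before agonist.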
Chain of Muscarinic acetylcholine receptor M1 (Rattus norvegicus) (P08482 whole entry, looked up): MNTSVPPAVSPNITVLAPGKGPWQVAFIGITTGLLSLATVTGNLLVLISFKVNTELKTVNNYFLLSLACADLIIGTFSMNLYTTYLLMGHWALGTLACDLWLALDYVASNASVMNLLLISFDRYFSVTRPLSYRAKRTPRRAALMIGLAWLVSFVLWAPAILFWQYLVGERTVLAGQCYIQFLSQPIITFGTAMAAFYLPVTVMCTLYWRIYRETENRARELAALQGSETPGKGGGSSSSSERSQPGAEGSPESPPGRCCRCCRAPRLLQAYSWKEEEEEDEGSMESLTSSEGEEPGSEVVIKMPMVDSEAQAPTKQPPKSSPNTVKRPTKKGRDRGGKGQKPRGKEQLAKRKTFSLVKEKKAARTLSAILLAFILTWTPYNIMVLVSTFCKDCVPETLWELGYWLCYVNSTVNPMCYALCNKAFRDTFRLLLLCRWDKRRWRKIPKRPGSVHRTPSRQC

The nature of assay [16]: Confirmation and Secondary Assay for Modulators of Hemoglobin Beta Chain Splicing at IVS2 705 locus (AID 930).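 Further: HeLa cells stably expressing the EGFP-705 splicing reporter; series mostly up to about 46 µM; % of control where 0% means no effect.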 In short, it runs like this: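 HeLa cells stably carrying EGFP interrupted by mutant beta-globin IVS2-705 intron (CMV-driven) were seeded at 500 cells/well, treated next day with compound for 2 days at 37C; corrected splicing restores EGFP, read as total peak GFP intensity per well.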

The nature of assay [17]: qHTS Assay for Identification of Small Molecule Agonists for Hypoxia Response Element Signaling Pathway (AID 914; active means well fitted activation curve with a large enough effect in the signal ratio, with a control signal flat, not every such curve was filed as active; the % refers to the signal ratio; further: % of control where 0% means no effect). Particulars: ME-180 HRE-bla reporter, beta-lactamase ratio, CoCl2, 17 h; activation: hits give high values. Summed up: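 ME-180 cells carrying an HRE-driven beta-lactamase reporter were treated with compounds in a titration series plus an EC50 level of CoCl2 for 17 h at 37 degrees Celsius; CCF4 readout as the 460nm/530nm ratio gave AC50 values.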

In assay [18] the target is Pyruvate kinase PKM (Homo sapiens) (UniProt P14618). The assay is described as follows: qHTS Assay for Inhibitors of Human Muscle Pyruvate Kinase (AID 958). Summed up: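 Human PKM2 activity is measured as ATP generation, detected by luciferase-coupled luminescence. The enzyme (0.1 nM) acts on 0.5 mM PEP and 0.1 mM ADP for 1 h at ambient temperature; data are normalized to uninhibited and full-inhibition wells.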
Chain of Pyruvate kinase PKM (Homo sapiens) (P14618 whole entry, looked up): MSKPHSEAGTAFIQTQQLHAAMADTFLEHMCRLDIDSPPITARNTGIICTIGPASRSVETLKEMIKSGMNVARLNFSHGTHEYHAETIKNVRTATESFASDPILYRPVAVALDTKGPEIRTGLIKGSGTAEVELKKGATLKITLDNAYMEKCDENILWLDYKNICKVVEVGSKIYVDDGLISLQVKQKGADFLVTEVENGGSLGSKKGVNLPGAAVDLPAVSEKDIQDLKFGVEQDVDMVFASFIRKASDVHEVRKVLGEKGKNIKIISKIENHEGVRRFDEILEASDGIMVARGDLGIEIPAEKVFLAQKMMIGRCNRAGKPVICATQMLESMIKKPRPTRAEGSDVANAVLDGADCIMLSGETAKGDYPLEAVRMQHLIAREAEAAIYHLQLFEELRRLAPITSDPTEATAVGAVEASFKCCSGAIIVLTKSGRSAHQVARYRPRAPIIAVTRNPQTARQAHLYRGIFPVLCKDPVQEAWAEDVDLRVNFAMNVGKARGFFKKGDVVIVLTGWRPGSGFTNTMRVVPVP

Values without a mark were called inactive. Records with an inconclusive call do not appear. The source made the active and inactive calls. Unless noted, the call rests on the fitted dose curve; in most records, active means well fitted curve in the direction sought with a large enough effect; inconclusive means small, poorly fitted or top-dose-only effect, or another doubt; inactive means no such curve, though single readings can be large; an effect the other way counts as inactive or inconclusive.

The results in this text go back to PubChem BioAssay (NCATS).

Chain of Pyruvate kinase (Leishmania mexicana) (Q27686 2-499 E452W): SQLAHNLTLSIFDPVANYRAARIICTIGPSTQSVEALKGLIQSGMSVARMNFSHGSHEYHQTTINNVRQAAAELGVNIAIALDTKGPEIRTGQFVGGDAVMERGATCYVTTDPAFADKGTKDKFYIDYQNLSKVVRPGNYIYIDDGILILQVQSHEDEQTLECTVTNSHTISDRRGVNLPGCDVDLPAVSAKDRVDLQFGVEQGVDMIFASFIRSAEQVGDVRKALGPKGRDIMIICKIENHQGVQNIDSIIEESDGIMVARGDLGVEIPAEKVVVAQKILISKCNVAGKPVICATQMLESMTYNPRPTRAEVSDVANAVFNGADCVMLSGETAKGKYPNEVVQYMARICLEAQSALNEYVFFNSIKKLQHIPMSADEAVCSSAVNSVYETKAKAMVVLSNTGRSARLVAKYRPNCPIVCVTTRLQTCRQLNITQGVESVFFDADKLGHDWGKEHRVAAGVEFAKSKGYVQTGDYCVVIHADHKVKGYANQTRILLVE
Chain of Cytochrome P450 2C19 (Homo sapiens) (P33261 whole entry, looked up): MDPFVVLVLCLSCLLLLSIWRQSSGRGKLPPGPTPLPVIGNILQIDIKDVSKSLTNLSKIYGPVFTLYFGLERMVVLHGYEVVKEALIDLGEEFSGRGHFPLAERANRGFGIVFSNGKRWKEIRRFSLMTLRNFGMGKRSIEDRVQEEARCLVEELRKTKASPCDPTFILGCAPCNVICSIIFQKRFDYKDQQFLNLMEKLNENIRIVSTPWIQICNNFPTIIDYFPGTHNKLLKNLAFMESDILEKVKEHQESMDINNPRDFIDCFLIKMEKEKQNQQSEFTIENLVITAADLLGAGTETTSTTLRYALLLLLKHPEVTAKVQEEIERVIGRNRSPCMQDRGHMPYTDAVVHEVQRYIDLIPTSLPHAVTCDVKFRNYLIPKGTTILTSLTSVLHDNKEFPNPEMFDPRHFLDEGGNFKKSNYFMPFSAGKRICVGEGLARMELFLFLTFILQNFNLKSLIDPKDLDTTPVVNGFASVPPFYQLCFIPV

Regarding `CC(=O)C(C)=O`, the Potency result in assay [1], in assay [2], in [4] and in [5] was “inactive” each time. Moreover, the compound was classed as inactive in [3], in [6], in assay [7], in [8], in assay [9] and in [10]. The outcome in assay [11], in assay [12] and in assay [13] was inactive.
For the compound `CNCCNS(=O)(=O)c1cccc2cnccc12`, the Potency in [1] is 10 µM (active). Also, the Potency entry in [14], in [15] and in assay [4] was “inactive” in each case. Also, in [9], the outcome was inactive.
Regarding `CSC(=N)N`, the Potency result in [1], in [14], in assay [15] and in assay [5] was “inactive” each time. The Potency in assay [2] was 0.631 µM (active). Further, the compound was classed as inactive in [9].
Turning to `NCCS(=O)O`, the Potency entry in [1], in [2], in [14], in [15] and in [4] was “inactive” each time. For the same compound, the compound was classed as inactive in assay [9].
Regarding `CC[C@H](NC(=O)c1c(C)c(-c2ccccc2)nc2ccccc12)c1ccccc1`, the Potency was 12.6 µM (active) in assay [1] and 25.1 µM (active) in assay [2]. The Potency entry in assay [14] and in assay [4] was “inactive” throughout. Moreover, the compound was called inactive in [9].
Regarding `NC/C=C\C(=O)O`, the Potency entry in assay [1], in assay [2], in [14] and in [15] was “inactive” each time. Moreover, the outcome in assay [16] and in [9] was inactive.
In the case of `[Li+]`, the Potency result in [1], in [14], in [4] and in assay [5] was “inactive” throughout. Further, in assay [17], the activation is 9.95%. The compound was classed as inactive in [9].
Take `NC1(C(=O)O)CC1`: the Potency result in [1], in assay [14], in [4] and in assay [5] was “inactive” each time. In addition, the activation in assay [17] is -20.7%. Moreover, the result in assay [16] and in [9] was inactive.
As for `NS(=O)(=O)c1cccc2c1c([N+](=O)[O-])cc1nc(O)c(O)nc12`, the Potency entry in [1], in assay [14], in assay [15], in [4], in assay [5] and in assay [18] was “inactive” in each case.
As to `COc1ccc(-c2ccc(N)[n+](CCCC(=O)O)n2)cc1`, the Potency entry in assay [1], in assay [14], in [15], in assay [4] and in [5] was “inactive” each time. Also, the call in [9] was inactive.
Turning to `NC(=O)c1ccccc1`, the Potency entry in assay [1], in assay [2], in [14], in [15], in assay [4] and in [5] was “inactive” throughout. In addition, the result in assay [3], in assay [6], in assay [7], in [8], in assay [9] and in assay [10] was inactive. In addition, the compound was classed as inactive in assay [12] and in assay [13].
Take `Cn1c(=O)[nH]c2ncn(C)c2c1=O`: the Potency result in assay [1], in assay [14], in assay [15] and in [4] was “inactive” throughout. For the same compound, the compound was classed as inactive in assay [16] and in assay [9].
`CCSC(=N)N`: the Potency entry in [1], in assay [14], in assay [15] and in assay [5] was “inactive” throughout. Moreover, the compound was classed as inactive in assay [16] and in assay [9].
On to `O=[N+]([O-])c1cccc2cn[nH]c12`, for which the Potency result in [1], in assay [2], in assay [14], in assay [4] and in [5] was “inactive” each time. The outcome in [16] and in assay [9] was inactive.
Take `CCCCCCN(CCCCCC)C(=O)Cc1c(-c2ccc(F)cc2)[nH]c2ccccc12`: the Potency result in [1] and in [4] was “inactive” in each case. Also, the Potency in [2] is 3.98 µM (active). Further, in [9], the compound was called inactive.
